Reference: PubChem BioAssay (NCATS)
Records with an inconclusive call do not appear. Activity calls are given as the source filed them. Unless noted, the call rests on the fitted dose curve; in most records, active means well fitted curve in the direction sought with a large enough effect; inconclusive means small, poorly fitted or top-dose-only effect, or another doubt; inactive means no such curve, though single readings can be large; an effect the other way counts as inactive or inconclusive.

Tests used:
[1] = molecular target: Cytochrome P450 1A2 (Homo sapiens) (UniProt P05177); assay: p450-cyp1a2 (AID 410; calls by dose curve; further: potency means the concentration at half of the fitted maximal effect;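 on activity change, negative = inhibition: -100% = full effect of reference inhibitor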)
Summary of the method: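 Read-out is luminescence from luciferin produced by CYP1A2 demethylation of Luciferin-ME (100uM, at Km). Detection reagent stopped the 60 min NADPH-dependent reaction; signals were normalized to 57 uM furafylline.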

[2] = NFAT Signaling Pathway (AID 444; active means well fitted curve in either direction with a large enough effect, not every such curve was filed as active;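 further: carbachol stimulus at about its EC50 of 1 µM final; on the % scale 0 is the no-effect control and ±100 the full control effect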); settings: Jurkat NFAT-bla M1, carbachol, beta-lactamase ratio, 5 h; at 17.2 µM (top of the series) unless noted
Summary of the method: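 Read-out: CCF4 FRET ratio (460 nm/530 nm) after 1 h RT dye loading, used for %activity and AC50 from titration series. Cells: Jurkat NFAT-β-lactamase/M1 line, treated with compound plus 1 uM carbachol for 5 h, 37 °C.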

[3] = molecular target: Glucocorticoid receptor (Homo sapiens) (UniProt P04150); assay: GR-EFC Redistribution (AID 451; calls by dose curve; further: potency means the concentration at half of the fitted maximal effect); settings: CHO-K1 GR-EFC translocation, beta-gal luminescence, 2 h
Summary of the method: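 Translocation of GR-ED fusion to nuclear EA restores b-gal, read by luminescence after 1 h room-temperature detection. Engineered CHO-K1 biosensor cells, 1,000/well, exposed 2 h at 37 C to titrations up to 46 uM final.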

[4] = molecular target: Cytochrome P450 2D6 (Homo sapiens) (UniProt P10635); assay: qHTS Assay for Inhibitors and Substrates of Cytochrome P450 2D6 (AID 891); further: potency means the concentration at half of the fitted maximal effect; nearly all actives have a fitted effect of over 60% in size
Summary of the method: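 Luminescent read-out of luciferin formed by 5 nM human CYP2D6 demethylating 30 uM Luciferin-ME EGE (Km level) over 60 min at room temperature after NADPH regeneration addition. Data normalized to full inhibition by 1.43 uM quinidine.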

[5] = S16 Schwann cell PMP22 intronic element firefly luciferase assay (AID 624032);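 further: plate controls were DMSO for no effect and PTC124 positive control mean for full effect; nearly all actives have a fitted effect of over 30% in size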
Summary of the method: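 Luciferase reporter of PMP22 intronic-element expression in stably transfected S16 rat Schwann cells, read by ONE-Glo luminescence after 24 h compound exposure at 37 C. Activity scaled between DMSO (0%) and positive-control PTC124; concentration-effect curves quality-classified.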

[6] = tested on: CP203; assay: qHTS profiling for inhibitors of Plasmodium falciparum proliferation (AID 504749); further: nearly all actives have a fitted effect of over 60% in size; further: potency means the concentration at half of the fitted maximal effect; settings: P. falciparum in erythrocytes, SYBR Green DNA, 72 h; series mostly up to 12.8 µM
Summary of the method: (§1)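 In a 72 h erythrocytic culture (37 C, humidified, 5% CO2) at 2.5% hematocrit and 0.3% starting parasitemia, compounds were tested; SYBR Green I in detergent lysis buffer stained parasite DNA overnight.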

[7] = tested on: CP215; assay: as above; settings: P. falciparum in erythrocytes, SYBR Green DNA, 72 h; series mostly up to 12.8 µM
Summary of the method: as §1

[8] = tested on: CP335; assay: as above; settings: P. falciparum in erythrocytes, SYBR Green DNA, 72 h; series mostly up to 12.8 µM
Summary of the method: as §1

[9] = tested on: DIV14; assay: as above; settings: P. falciparum in erythrocytes, SYBR Green DNA, 72 h; series mostly up to 12.8 µM
Summary of the method: as §1

[10] = tested on: ICS; assay: as above; settings: P. falciparum in erythrocytes, SYBR Green DNA, 72 h; series mostly up to 12.8 µM
Summary of the method: as §1

[11] = tested on: TAB113; assay: as above; settings: P. falciparum in erythrocytes, SYBR Green DNA, 72 h; series mostly up to 12.8 µM
Summary of the method: as §1

[12] = molecular target: Cytochrome P450 2C19 (Homo sapiens) (UniProt P33261); assay: qHTS Assay for Inhibitors and Substrates of Cytochrome P450 2C19 (AID 899); further: potency means the concentration at half of the fitted maximal effect; nearly all actives have a fitted effect of over 60% in size
Summary of the method: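 Reactions contain 5nM enzyme, 10uM Luciferin-H EGE (KM) and 50mM KPO4; compound preincubates 10 min at 37C, NADPH regeneration starts turnover for 60 min. Luminescence after detection reagent gives activity.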

[13] = S16 Schwann cell PMP22 intronic element beta-lactamase assay (AID 624044; calls by dose curve;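 further: 0% = DMSO and -100% = potassium clavulanate positive control; nearly all actives have a fitted effect of over 15% in size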)
Summary of the method: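 Beta-lactamase reporter under a PMP22 intronic regulatory element in stable S16 rat Schwann cells; 24 h compound exposure. 460 nm blue signal normalized between DMSO (0%) and potassium clavulanate, with 535 nm FRET tracking viability; curves classed by r2 and response.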

[14] = tested on: 7G8; assay: qHTS profiling for inhibitors of Plasmodium falciparum proliferation (AID 504749); further: nearly all actives have a fitted effect of over 60% in size; further: potency means the concentration at half of the fitted maximal effect; settings: P. falciparum in erythrocytes, SYBR Green DNA, 72 h; series mostly up to 12.8 µM
Summary of the method: as §1

[15] = tested on: DFO2036; assay: as above; settings: P. falciparum in erythrocytes, SYBR Green DNA, 72 h; series mostly up to 12.8 µM
Summary of the method: as §1

[16] = tested on: W2; assay: as above; settings: P. falciparum in erythrocytes, SYBR Green DNA, 72 h; series mostly up to 12.8 µM
Summary of the method: as §1

[17] = molecular target: Cytochrome P450 3A4 (Homo sapiens) (UniProt P08684); assay: qHTS Assay for Activators of Cytochrome P450 3A4 (AID 885); further: nearly all actives have a fitted effect of over 65% in size
Summary of the method: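 Activators are scored by enhanced luminescence from CYP3A4 conversion of luciferin-PPXE (25uM, equal to KM) to luciferin, after 60 min at RT with an NADPH-regenerating system.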

[18] = Confirmation and Secondary Assay for Modulators of Hemoglobin Beta Chain Splicing at IVS2 654 locus (AID 910);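 further: HeLa cells stably carrying EGFP split by mutant beta-globin IVS2-654 intron; per-well total GFP intensity by laser scanning cytometry after 2-day treatment; % of control where 0% means no effect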
Summary of the method: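 Readout: per-well total peak green fluorescence (488 nm ex, 500–520 nm em) from objects 5–250 µm, reflecting correct splicing of an EGFP-654 reporter. Compounds were applied for 2 days at 37 °C to overnight-plated HeLa EGFP-654 cells; controls were DMSO and 500 nM IVS2-654 PNA.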

[19] = Confirmation and Secondary Assay for Modulators of Hemoglobin Beta Chain Splicing at IVS2 705 locus (AID 930);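 further: HeLa cells stably expressing the EGFP-705 splicing reporter; GFP fluorescence per well restored by corrected splicing of the IVS2-705 intron in EGFP; % of control where 0% means no effect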
Summary of the method: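 First, HeLa EGFP-705 cells are seeded at 500/well in Optimem with 2% FCS and left overnight. Next, compound or DMSO is added for 2 days. Finally wells are laser-scanned and total peak GFP intensity scored.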

[20] = molecular target: Cytochrome P450 3A4 (Homo sapiens) (UniProt P08684); assay: qHTS Assay for Inhibitors and Substrates of Cytochrome P450 3A4 (AID 884); further: potency means the concentration at half of the fitted maximal effect; nearly all actives have a fitted effect of over 50% in size
Summary of the method: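 Luminescent readout of luciferin produced by CYP3A4 (20 nM) dealkylation of Luciferin-PPXE, 25 uM (its KM). NADPH-driven reaction ran 60 min at RT after 10 min compound preincubation; data scaled to 57 uM ketoconazole as 100% inhibition.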

Sequence of Cytochrome P450 2C19 (Homo sapiens) (P33261 whole entry, looked up): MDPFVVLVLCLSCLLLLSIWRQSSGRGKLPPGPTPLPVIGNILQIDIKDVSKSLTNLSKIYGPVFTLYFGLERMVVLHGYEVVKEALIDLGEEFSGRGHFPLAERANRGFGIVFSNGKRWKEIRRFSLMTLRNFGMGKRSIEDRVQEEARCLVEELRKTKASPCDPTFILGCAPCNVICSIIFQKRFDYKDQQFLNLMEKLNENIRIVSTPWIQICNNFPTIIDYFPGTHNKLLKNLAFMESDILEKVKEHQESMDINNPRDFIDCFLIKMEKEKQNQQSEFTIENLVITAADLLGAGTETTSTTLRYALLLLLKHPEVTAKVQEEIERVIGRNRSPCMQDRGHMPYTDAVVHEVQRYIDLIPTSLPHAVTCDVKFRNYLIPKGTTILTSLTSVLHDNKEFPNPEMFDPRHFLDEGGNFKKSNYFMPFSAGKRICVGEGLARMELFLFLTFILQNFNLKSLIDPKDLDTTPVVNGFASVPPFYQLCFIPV
Sequence of Glucocorticoid receptor (Homo sapiens) (P04150 whole entry, looked up, the tested form may be a part): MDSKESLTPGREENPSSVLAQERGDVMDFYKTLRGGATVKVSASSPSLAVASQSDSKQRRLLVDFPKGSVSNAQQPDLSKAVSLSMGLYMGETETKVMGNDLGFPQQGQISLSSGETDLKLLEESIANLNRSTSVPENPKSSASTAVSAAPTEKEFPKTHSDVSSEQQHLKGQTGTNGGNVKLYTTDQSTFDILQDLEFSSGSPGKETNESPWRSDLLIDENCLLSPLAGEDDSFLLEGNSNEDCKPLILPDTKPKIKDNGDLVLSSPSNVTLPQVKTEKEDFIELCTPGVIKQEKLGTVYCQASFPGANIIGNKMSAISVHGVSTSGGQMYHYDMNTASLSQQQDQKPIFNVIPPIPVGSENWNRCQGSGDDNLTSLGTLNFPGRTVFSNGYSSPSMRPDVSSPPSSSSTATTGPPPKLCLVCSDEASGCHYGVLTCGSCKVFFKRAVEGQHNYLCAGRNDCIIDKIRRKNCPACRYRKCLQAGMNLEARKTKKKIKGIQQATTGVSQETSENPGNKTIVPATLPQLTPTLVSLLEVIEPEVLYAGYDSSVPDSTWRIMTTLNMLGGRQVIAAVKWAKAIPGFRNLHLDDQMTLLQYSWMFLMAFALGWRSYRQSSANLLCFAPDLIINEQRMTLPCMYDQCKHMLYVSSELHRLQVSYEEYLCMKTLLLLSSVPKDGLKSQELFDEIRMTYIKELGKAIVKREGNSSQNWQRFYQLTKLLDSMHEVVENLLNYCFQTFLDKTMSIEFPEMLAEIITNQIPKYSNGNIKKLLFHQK
Sequence of Cytochrome P450 3A4 (Homo sapiens) (P08684 whole entry, looked up): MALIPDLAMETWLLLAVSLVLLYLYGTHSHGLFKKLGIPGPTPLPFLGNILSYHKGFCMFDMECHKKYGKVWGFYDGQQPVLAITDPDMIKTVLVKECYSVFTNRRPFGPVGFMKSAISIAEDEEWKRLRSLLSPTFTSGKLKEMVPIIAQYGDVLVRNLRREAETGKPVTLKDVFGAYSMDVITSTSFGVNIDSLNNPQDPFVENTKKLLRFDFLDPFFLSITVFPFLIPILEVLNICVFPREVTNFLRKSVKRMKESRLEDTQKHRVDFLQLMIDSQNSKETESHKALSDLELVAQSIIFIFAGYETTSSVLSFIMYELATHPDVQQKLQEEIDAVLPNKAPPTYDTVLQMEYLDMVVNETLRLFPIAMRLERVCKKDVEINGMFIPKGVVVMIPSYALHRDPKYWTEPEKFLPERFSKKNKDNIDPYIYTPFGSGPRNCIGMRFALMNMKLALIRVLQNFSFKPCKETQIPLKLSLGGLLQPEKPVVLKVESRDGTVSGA
Sequence of Cytochrome P450 1A2 (Homo sapiens) (P05177 whole entry, looked up): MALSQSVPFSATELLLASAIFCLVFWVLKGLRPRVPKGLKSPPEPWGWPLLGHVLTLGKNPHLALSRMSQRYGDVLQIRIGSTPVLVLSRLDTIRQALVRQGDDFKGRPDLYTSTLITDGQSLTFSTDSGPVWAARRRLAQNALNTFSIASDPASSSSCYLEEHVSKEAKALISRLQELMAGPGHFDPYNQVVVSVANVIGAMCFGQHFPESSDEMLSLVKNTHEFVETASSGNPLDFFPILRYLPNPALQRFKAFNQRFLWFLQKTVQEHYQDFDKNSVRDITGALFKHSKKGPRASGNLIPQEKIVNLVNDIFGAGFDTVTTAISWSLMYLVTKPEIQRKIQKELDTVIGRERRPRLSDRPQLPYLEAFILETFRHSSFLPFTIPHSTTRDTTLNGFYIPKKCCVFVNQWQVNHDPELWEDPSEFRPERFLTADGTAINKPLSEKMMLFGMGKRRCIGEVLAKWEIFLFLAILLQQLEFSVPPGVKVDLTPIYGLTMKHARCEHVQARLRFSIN
Sequence of Cytochrome P450 2D6 (Homo sapiens) (P10635 whole entry, looked up): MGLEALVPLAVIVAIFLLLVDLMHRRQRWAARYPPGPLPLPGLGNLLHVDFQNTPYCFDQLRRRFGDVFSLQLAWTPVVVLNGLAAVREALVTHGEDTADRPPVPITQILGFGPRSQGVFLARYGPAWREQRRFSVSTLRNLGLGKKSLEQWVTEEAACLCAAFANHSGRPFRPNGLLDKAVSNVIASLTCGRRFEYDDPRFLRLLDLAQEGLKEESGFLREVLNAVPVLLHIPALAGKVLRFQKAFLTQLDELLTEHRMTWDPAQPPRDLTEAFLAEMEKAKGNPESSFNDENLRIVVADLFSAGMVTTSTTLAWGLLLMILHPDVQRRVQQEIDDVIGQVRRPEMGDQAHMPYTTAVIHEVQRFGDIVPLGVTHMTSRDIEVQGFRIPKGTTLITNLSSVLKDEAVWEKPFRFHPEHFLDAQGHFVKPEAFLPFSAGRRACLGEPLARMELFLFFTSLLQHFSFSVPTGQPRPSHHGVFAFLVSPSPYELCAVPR

O=C(Nc1ccccc1)OC[C@H](CN1CCCCC1)OC(=O)Nc1ccccc1
inactive: activity change, negative = inhibition [2] -6.24% | Potency [3] > 20.6 µM | Potency [5] | Potency [6] | Potency [7] | Potency [8] | Potency [9] | Potency [10] | Potency [11]
active: Potency [1] 12.6 µM | Potency [4] 0.398 µM

C[C@@H](C(=O)O)c1ccc(C(=O)c2ccccc2)s1
inactive: activity change, negative = inhibition [2] 4.12% | Potency [5] | Potency [13] | Potency [14] | Potency [6] | Potency [7] | Potency [8] | Potency [15] | Potency [9] | Potency [10] | Potency [11] | Potency [16]
active: Potency [1] 0.251 µM | Potency [12] 3.98 µM

CC(=O)[C@H]1CC[C@@H]2[C@H]3CC=C4C[C@@H](O)CC[C@]4(C)[C@H]3CC[C@]12C
inactive: Potency [1] | activity change, negative = inhibition [2] 3.47%

COc1c2c(nc3ccccc13)O[C@H]([C@@](C)(O)CO)C2
active: Potency [1] 12.6 µM
inactive: activity change, negative = inhibition [2] -17.9% | Potency [3] > 20.6 µM

CN1CCC[C@@H](CC2c3ccccc3Sc3ccccc32)C1
active: activity change, negative = inhibition [2] -49.6% | Potency [4] 0.316 µM | Potency [14] 3.98 µM | Potency [9] 2.28 µM | Potency [16] 1.44 µM
inactive: Potency [1] | Potency [3] > 20.6 µM | Potency [13] | Potency [8] | Potency [11]

Cc1ccnc(N)c1
inactive: Potency [1] | Potency [3] > 46 µM

CCC(=O)[C@@]1(C)[C@H](C)C[C@@H]2[C@@H]3CCC4=CC(=O)C=C[C@@]4(C)[C@H]3[C@H](O)C[C@]21C
active: Potency [14] 2 µM | Potency [10] 3.55 µM | Potency [16] 5.1 µM
inactive: Potency [1] | Potency [5] | Potency [13] | Potency [6] | Potency [7] | Potency [15] | Potency [9] | Potency [11]

COc1ccc([C@@H]2CC(=O)c3c(O)cc(O[C@H]4O[C@@H](CO[C@H]5O[C@@H](C)[C@@H](O)[C@@H](O)[C@@H]5O)[C@@H](O)[C@@H](O)[C@@H]4O)cc3O2)cc1O
inactive: Potency [1] | activity change, negative = inhibition [2] 6.75% | Potency [5] | Potency [14] | Potency [6] | Potency [7] | Potency [15] | Potency [9] | Potency [10] | Potency [11] | Potency [16]

CN=C(NC#N)NCCSC[C@H]1N=CN=C1C
inactive: Potency [1] | activity change, negative = inhibition [2] -3.43%

COC(=O)C1=C(C)NC(C)=C(C(=O)OC(C)C)[C@H]1c1cccc2nonc12
inactive: activity change, negative = inhibition [2] -22.3% | Potency [13] | Potency [15]
active: Potency [1] 12.6 µM | Potency [14] 3.16 µM | Potency [10] 3.55 µM

C=C(C)[C@H]1CC[C@]2(CO)CC[C@]3(C)[C@@H](CC[C@H]4[C@@]5(C)CC[C@@H](O)C(C)(C)[C@@H]5CC[C@@]43C)[C@H]12
inactive: Potency [1] | activity change, negative = inhibition [2] -4.45% | Potency [3] > 20.6 µM

O=C1C=CC(=O)c2c1ccc1c2ccc2ccccc21
active: Potency [1] 0.794 µM | activity change, negative = inhibition [2] -25.7%

C#C[C@]1(O)CC[C@@H]2[C@H]3CCc4cc(OC)ccc4[C@@H]3CC[C@@]21C
inactive: Potency [3] > 20.6 µM | Potency [17]
active: Potency [1] 0.501 µM

FC(F)(F)c1ccccc1-c1ccc2ncnc(NC3CCNCC3)c2c1
inactive: activity change, negative = inhibition [2] 2.61% [at 7.69 µM] | Potency [3] > 46 µM | Potency [18] | Potency [19]
active: Potency [1] 20 µM | Potency [12] 3.98 µM

CS(=O)(=O)Nc1cccc(-c2nc(Nc3ccc(F)cc3)c3ccccc3n2)c1
active: Potency [1] 0.794 µM | Potency [20] 6.31 µM | Potency [12] 7.94 µM
inactive: Potency [3] > 46 µM | Potency [17] | Potency [18] | Potency [19]

C[C@H](CCC(=O)O)[C@H]1CC[C@@H]2[C@@H]3[C@@H](O)C[C@H]4C[C@@H](O)CC[C@@]4(C)[C@H]3CC[C@@]21C
inactive: Potency [5] | Potency [13] | Potency [14] | Potency [6] | Potency [7] | Potency [8] | Potency [9] | Potency [10] | Potency [11] | Potency [16]

NC[C@@H]1O[C@H](O[C@H]2[C@H](O)[C@H](O[C@@H]3O[C@H](CO)[C@@H](O)[C@H](N)[C@@H]3O)[C@@H](N)C[C@H]2N)[C@@H](O)[C@H](O)[C@@H]1O
inactive: activity change, negative = inhibition [2] -3.83% | Potency [3] > 20.6 µM | Potency [5] | Potency [14] | Potency [6] | Potency [7] | Potency [8] | Potency [9] | Potency [10] | Potency [11] | Potency [16]

Nc1ncn([C@H]2O[C@@H](CO)[C@@H](O)[C@@H]2O)c(=O)n1
inactive: activity change, negative = inhibition [2] -16.5% | Potency [3] > 20.6 µM

CCCCC[C@H](O)/C=C\[C@@H]1[C@H](O)CC(=O)[C@@H]1CCCCCCC(=O)O
inactive: Potency [5] | Potency [6] | Potency [7] | Potency [8] | Potency [15] | Potency [11]
active: Potency [10] 3.55 µM
